Laboratory results as given in PubChem BioAssay AID602431 (Southern Research Specialized Biocontainment Screening …, 2012).
Potency and affinity values are given separately. Inconclusive results are not listed. A number with no mark means an inactive call. The rule behind the calls is not given here.

Experiment: viability loss in Vero cells – cell-based, purified and synthesized samples, set 8, cytotoxicity control for M. tuberculosis inhibitor project (AID 602431)
Details: series mostly up to 100 µM; viability: at the top concentration

Compound	viability [%]
COCCNC(=O)CSc1nc2ccccc2c(=O)[nH]1	91.8
O=C(c1ccc(CNc2c(N3CCOCC3)c(=O)c2=O)cc1)N1CCC(c2ccccc2)CC1	94.5
CC(C)CCNC(=O)CSc1nc2c(c(=O)[nH]1)CCCCC2	93.8
O=C(CSc1nc2c(c(=O)[nH]1)CCC2)NC1CCCCC1	95.9
O=C(NCc1ccc(C(=O)N2CCN(c3ccccc3)CC2)cc1)NC1CCCCC1	99.6
O=C(CSc1nc2ccccc2c(=O)[nH]1)NC1CCOCC1	87.4
CC(C)CCNC(=O)CSc1nc2ccccc2c(=O)[nH]1	88.2
O=C(c1ccc(CNc2c(N3CCOCC3)c(=O)c2=O)cc1)N1CCN(c2ccccc2)CC1	99.7
COC(=O)C(Cc1ccccc1)NC(=O)CSc1nc2ccccc2c(=O)[nH]1 (configuration not stated)	96.1
O=C(c1ccc(CNc2c(N3CCCC3)c(=O)c2=O)cc1)N1CCN(c2ccccc2)CC1	97.1
CC(C)CCNC(=O)CSc1nc2c(c(=O)[nH]1)CCCC2	89.3
O=C(CSc1nc2c(c(=O)[nH]1)CCCC2)NC1CCCCC1	85.2
